This note sets out measurements from PubChem BioAssay.

Assay [1] is described as follows: antimalarial activity against Dd2 strain (AID 2302;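 active = growth inhibition above 50% at the single 2 µM test dose, taken to imply half-maximal potency below 2 µM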;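 note: 0% = DMSO untreated growth and 100% = chloroquine plus artemisinin killed control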). Particulars: P. falciparum Dd2 in RBCs, LDH growth readout, 72 h; at 2 µM; hits give high values.
The nature of assay [2]: HepG2 cytotoxicity, primary screen, cytotoxicity control for P. falciparum antimalarial project, cell-based, ATP luminescence (AID 2303;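 active = inhibition above 50%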;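 note: 0% = DMSO wells and 100% = digitonin-killed cells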). To be noted: HepG2 viability, 24-48 h, at 10 µM, hits give high values.
Assay [3] addresses L-lactate dehydrogenase (Plasmodium falciparum (isolate CDC / Honduras)) (UniProt Q27743). Briefly: PfLDH activity inhibition – cell lysate, 3D7 strain, counter-screen for P. falciparum growth inhibition project (AID 2304).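 Note: 0% = vehicle and 100% = reference inhibitor.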 Particulars: P. falciparum 3D7 crude extract, LDH APAD/NBT absorbance; at 2 µM; hits give high values.
Assay [4] is described as follows: inhibition of 3D7 malaria parasite growth – strain 3D7 (AID 2306).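 Note: 0% = DMSO wells and 100% = chloroquine plus artemisinin control wells.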 Particulars: P. falciparum 3D7 erythrocytic growth, LDH absorbance, 72 h; at 2 µM; hits give high values.
For assay [5], the target named is Calcium-dependent protein kinase 1 (Plasmodium falciparum (isolate 3D7)) (UniProt P62344). Briefly: PfCDPK1 kinase inhibitors, biochemical, TCAMS library (AID 1159585; cut-off not given, nearly all actives have IC50 up to about 0.98 µM;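 note: inhibitors leave more ATP so luminescence rises with inhibition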). Particulars: recombinant PfCDPK1, Kinase-Glo ATP depletion luminescence.
In assay [6] the target is Plasmodium falciparum protein kinase 6 (PK6, PF3D7_1337100) (UniProt Q8IDW1). Briefly: PfPK6 kinase inhibitors, biochemical, TCAMS library (AID 1159586). Particulars: recombinant PfPK6, Kinase-Glo ATP depletion luminescence.
The target in assay [7] is Protein kinase 7 (PK7), Plasmodium falciparum 3D7 (PF3D7_0213400) (UniProt Q7YTF7). The assay can be described thus: inhibition of Plasmodium PK7 catalytic activity – biochemical, TCAMS antimalarial set, Kinase-Glo luminescence (AID 1159587). Particulars: recombinant PfPK7, Kinase-Glo ATP depletion luminescence.
Assay [8] concerns the target Calcium-dependent protein kinase 4 (Plasmodium falciparum (isolate 3D7)) (UniProt Q8IBS5). Briefly: PfCDPK4 kinase inhibitors, biochemical, TCAMS library (AID 1159588; cut-off not given, nearly all actives have IC50 up to about 0.91 µM). To be noted: recombinant PfCDPK4, Kinase-Glo ATP depletion luminescence.

Values without a mark were called inactive. For part of these data: Potency and affinity values are given separately. Active and inactive are the calls of the source. Unless noted, the rule behind the calls is not given here.

Chain of Protein kinase 7 (PK7), Plasmodium falciparum 3D7 (PF3D7_0213400) (Q7YTF7 1-343): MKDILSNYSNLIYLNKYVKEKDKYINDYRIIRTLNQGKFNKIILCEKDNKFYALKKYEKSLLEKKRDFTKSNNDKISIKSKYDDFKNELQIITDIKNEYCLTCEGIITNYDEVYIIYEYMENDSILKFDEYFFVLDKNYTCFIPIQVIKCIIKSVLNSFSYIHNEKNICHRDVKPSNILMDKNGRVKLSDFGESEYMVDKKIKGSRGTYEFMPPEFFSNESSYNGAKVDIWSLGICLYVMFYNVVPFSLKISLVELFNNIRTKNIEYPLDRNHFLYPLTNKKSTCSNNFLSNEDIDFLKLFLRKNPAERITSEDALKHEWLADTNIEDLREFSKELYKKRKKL
Chain of Calcium-dependent protein kinase 1 (Plasmodium falciparum (isolate 3D7)) (P62344 whole entry, looked up): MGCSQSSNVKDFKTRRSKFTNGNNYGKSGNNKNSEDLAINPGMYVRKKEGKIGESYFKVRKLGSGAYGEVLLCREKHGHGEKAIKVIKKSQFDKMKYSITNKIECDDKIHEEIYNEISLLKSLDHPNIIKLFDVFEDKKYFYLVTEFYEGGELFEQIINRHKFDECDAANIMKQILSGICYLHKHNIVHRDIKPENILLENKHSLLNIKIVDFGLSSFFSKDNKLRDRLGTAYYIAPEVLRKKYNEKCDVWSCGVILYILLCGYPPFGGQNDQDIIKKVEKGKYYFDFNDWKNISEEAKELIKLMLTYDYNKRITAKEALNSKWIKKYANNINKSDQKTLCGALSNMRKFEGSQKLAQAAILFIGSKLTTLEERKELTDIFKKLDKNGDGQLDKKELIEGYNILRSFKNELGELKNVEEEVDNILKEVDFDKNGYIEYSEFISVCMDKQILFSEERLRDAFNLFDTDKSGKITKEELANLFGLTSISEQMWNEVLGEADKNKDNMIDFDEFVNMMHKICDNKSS
Chain of Plasmodium falciparum protein kinase 6 (PK6, PF3D7_1337100) (Q8IDW1 1-305): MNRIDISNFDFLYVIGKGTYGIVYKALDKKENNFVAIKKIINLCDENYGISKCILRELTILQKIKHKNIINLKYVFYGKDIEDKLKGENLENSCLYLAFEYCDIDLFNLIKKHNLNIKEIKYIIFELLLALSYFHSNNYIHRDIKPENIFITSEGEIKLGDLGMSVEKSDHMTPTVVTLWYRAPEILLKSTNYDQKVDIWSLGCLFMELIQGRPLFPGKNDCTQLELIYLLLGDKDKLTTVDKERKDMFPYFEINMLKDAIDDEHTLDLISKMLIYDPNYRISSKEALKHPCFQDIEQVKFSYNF
Chain of L-lactate dehydrogenase (Plasmodium falciparum (isolate CDC / Honduras)) (Q27743 whole entry, looked up): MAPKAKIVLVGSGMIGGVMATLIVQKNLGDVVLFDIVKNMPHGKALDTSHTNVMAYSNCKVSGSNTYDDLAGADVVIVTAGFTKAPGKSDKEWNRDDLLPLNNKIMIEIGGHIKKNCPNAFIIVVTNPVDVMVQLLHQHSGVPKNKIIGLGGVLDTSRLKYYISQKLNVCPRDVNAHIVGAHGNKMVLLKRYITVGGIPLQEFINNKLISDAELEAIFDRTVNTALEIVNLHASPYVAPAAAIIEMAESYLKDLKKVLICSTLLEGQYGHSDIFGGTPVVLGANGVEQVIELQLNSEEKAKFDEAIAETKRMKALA
Chain of Calcium-dependent protein kinase 4 (Plasmodium falciparum (isolate 3D7)) (Q8IBS5 whole entry, looked up): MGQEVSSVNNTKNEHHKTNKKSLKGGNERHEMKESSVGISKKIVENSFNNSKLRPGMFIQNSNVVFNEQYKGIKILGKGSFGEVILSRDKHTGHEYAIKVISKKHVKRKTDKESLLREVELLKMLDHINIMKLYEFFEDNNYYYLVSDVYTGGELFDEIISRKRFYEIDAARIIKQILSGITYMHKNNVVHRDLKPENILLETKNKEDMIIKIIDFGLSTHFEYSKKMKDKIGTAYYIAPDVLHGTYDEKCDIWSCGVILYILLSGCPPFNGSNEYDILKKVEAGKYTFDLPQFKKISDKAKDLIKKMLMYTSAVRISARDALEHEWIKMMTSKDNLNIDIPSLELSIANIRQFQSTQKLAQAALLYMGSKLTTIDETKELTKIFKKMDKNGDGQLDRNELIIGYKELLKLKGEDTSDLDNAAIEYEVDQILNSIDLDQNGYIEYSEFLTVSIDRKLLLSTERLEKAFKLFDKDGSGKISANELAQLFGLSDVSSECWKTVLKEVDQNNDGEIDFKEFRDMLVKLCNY

In the case of `CCCc1cc(C(=O)N[C@@H](Cc2ccccc2)[C@H](O)CNC(C)C)c(F)c(N2CCCC2=O)c1`, the growth inhibition in assay [1] was 22%; in assay [4], 90% (active). Besides, the inhibition in assay [2] was -2%; in assay [3] it was 0%. In addition, the result in assay [5], in assay [6], in assay [7] and in assay [8] was inactive.

As for `Cc1cc(C(=O)Nc2ccc3c(c2)CCN3C2CCN(Cc3cc(F)cc(F)c3F)C2)no1` (stereo not drawn), the growth inhibition in assay [1] was 96% (active); in assay [4], 95% (active). Also, the inhibition in assay [2] is -5%; in assay [3], 0%. Besides, the outcome in assay [5], in assay [6], in assay [7] and in assay [8] was inactive.

On to `CC(=O)c1ccc2cc(C(=O)NC3CCC(CCN4CCc5ccc(-c6noc(C)n6)cc5CC4)CC3)[nH]c2c1` (stereo not drawn), for which the growth inhibition in assay [1] is 45%; in assay [4] it was 81% (active). Also, the inhibition in assay [2] is 28%; in assay [3], 0%. In addition, the result in assay [5], in assay [6], in assay [7] and in assay [8] was inactive.

With `c1cc(Nc2nccc(-c3cnn4ncccc34)n2)cc(-c2cnco2)c1`, the growth inhibition in assay [1] is 83% (active); in assay [4], 96% (active). The inhibition is 54% (active) in assay [2] and 3% in assay [3]. The result in assay [5], in assay [6], in assay [7] and in assay [8] was inactive.

Take `Cc1cccc2[nH]c(-c3ccc(-c4ccc(CNCCc5ccncc5)cc4)cc3)nc12`: the results for the growth inhibition in assay [1] and in assay [4] were 98% (active) and 100% (active), respectively. For the same compound, the inhibition in assay [2] is 34%; in assay [3] it was 0%. Moreover, the result in assay [5], in assay [6], in assay [7] and in assay [8] was inactive.

Take `CN(C)C(CNC(=O)c1cc(-c2ccncc2)c(-c2cc3ccccc3[nH]2)o1)c1ccccc1` (stereo not drawn): the figures for the growth inhibition in assay [1] and in assay [4] were 62% (active) and 96% (active), respectively. The inhibition in assay [2] is 3%; in assay [3], -2%. Besides, the outcome in assay [5], in assay [6], in assay [7] and in assay [8] was inactive.

With `CC(C(=O)NC1CCN(c2ccnc(Nc3ccc(F)cc3)n2)C1)c1ccc(Cl)cc1` (stereo not drawn), the growth inhibition in assay [1] was 90% (active); in assay [4] it was 95% (active). Besides, the inhibition in assay [2] was 17%; in assay [3] it was -4%. Besides, the outcome in assay [5], in assay [6], in assay [7] and in assay [8] was inactive.

As to `Cc1cc(-c2cccc(CNCc3ccc(F)cc3)c2)ccc1S(=O)(=O)NCCN1CCCC1`, the values for the growth inhibition in assay [1] and in assay [4] were 64% (active) and 101% (active), respectively. The inhibition was 49% in assay [2] and 4% in assay [3]. Besides, the outcome in assay [5], in assay [6], in assay [7] and in assay [8] was inactive.

Consider `CCc1ccc(CN2CCC(NC(=O)c3cc(-c4ccc(N(C)C)cc4)cs3)C2)cc1` (stereo not drawn), for which the growth inhibition is 7% in assay [1] and 90% (active) in assay [4]. In addition, the figures for the inhibition in assay [2] and in assay [3] were 29% and 3%, respectively. The outcome in assay [5], in assay [6], in assay [7] and in assay [8] was inactive.

As for `COc1ccc(-c2cccc(NC(=O)c3cccc(Cl)c3)c2)cc1CN1CCCC1`, the growth inhibition in assay [1] was 66% (active); in assay [4] it was 99% (active). Moreover, the inhibition was 45% in assay [2] and 1% in assay [3]. Moreover, the outcome in assay [5], in assay [6], in assay [7] and in assay [8] was inactive.

`Cc1cccc(CN2CCCN(Cc3ccc(C(=O)Nc4ccc(Cl)cc4)cc3)CC2)c1`: the growth inhibition in assay [1] is 17%; in assay [4] it was 92% (active). For the same compound, the figures for the inhibition in assay [2] and in assay [3] were 54% (active) and 3%, respectively. Moreover, the result in assay [5], in assay [6], in assay [7] and in assay [8] was inactive.

For `CN(C)C(=O)CCCn1c(CNCCCNc2cc(=O)c3ccccc3[nH]2)cc2c(Cl)cc(Cl)cc21`, the values for the growth inhibition in assay [1] and in assay [4] were -4% and 89% (active), respectively. Besides, the inhibition is 1% in assay [2] and -1% in assay [3]. Besides, the outcome in assay [5], in assay [6], in assay [7] and in assay [8] was inactive.

In the case of `Cc1ccc(C)c2sc(N(CCCn3ccnc3)C(=O)C=Cc3cccs3)nc12`, the growth inhibition in assay [1] is 93% (active); in assay [4] it was 101% (active). For the same compound, the inhibition is 20% in assay [2] and 0% in assay [3]. Moreover, the result in assay [5], in assay [6], in assay [7] and in assay [8] was inactive.

Regarding `Cc1nc(N)nc(N)c1CCCOc1ccccc1Cl`, the growth inhibition in assay [1] is 5%; in assay [4] it was 98% (active). The figures for the inhibition in assay [2] and in assay [3] were 40% and -1%, respectively. Further, the outcome in assay [5], in assay [6], in assay [7] and in assay [8] was inactive.

As for `CCn1cc(-c2nc(-c3cc(OC)cc(OC)c3)no2)c(=O)c2ccccc21`, the figures for the growth inhibition in assay [1] and in assay [4] were 77% (active) and 89% (active), respectively. Moreover, the inhibition is -7% in assay [2] and 0% in assay [3]. The outcome in assay [5], in assay [6], in assay [7] and in assay [8] was inactive.

In the case of `COc1ccc(-c2cccc(NC(=O)c3cccc(C#N)c3)c2)cc1CN1CCCN(C)CC1`, the growth inhibition is 99% (active) in assay [1] and 101% (active) in assay [4]. Further, the inhibition is 22% in assay [2] and -4% in assay [3]. Further, the outcome in assay [5], in assay [6], in assay [7] and in assay [8] was inactive.

For the compound `CN1CCCN(Cc2cccc(-c3cccc(NC(=O)c4ccc(Cl)cc4)c3)c2)CC1`, the growth inhibition in assay [1] is 44%; in assay [4], 100% (active). For the same compound, the inhibition in assay [2] is 35%; in assay [3], 2%. In addition, the result in assay [5], in assay [6], in assay [7] and in assay [8] was inactive.

As to `O=S(=O)(c1ccccc1)n1ccc2cc(Nc3ncnc4cc(C#C[C@H]5CCCN5)sc34)ccc21`, the growth inhibition in assay [1] was 56% (active); in assay [4], 85% (active). Also, the figures for the inhibition in assay [2] and in assay [3] were 50% (active) and -3%, respectively. The result in assay [5], in assay [6], in assay [7] and in assay [8] was inactive.

For the compound `O=C(NCCCCN1CCC(c2c[nH]c3ccc(-c4ccccc4)cc23)CC1)c1ccc(-c2ccccc2)cc1`, the growth inhibition in assay [1] was 40%; in assay [4] it was 97% (active). The figures for the inhibition in assay [2] and in assay [3] were 48% and 3%, respectively. For the same compound, the result in assay [5], in assay [6], in assay [7] and in assay [8] was inactive.

In the case of `O=C(NCCN1CCOCC1)c1csc(C2CCCN(C(=O)c3ccc(O)c(-c4cc(Cl)cc(Cl)c4)c3)C2)n1` (stereo not drawn), the values for the growth inhibition in assay [1] and in assay [4] were 50% (active) and 97% (active), respectively. The inhibition was 12% in assay [2] and 6% in assay [3]. In addition, the outcome in assay [5], in assay [6], in assay [7] and in assay [8] was inactive.

In the case of `O=C(/C=C/c1ccc(Cl)cc1)NCCCCCN1CCC(C(=O)Nc2cccc(Cl)c2)CC1`, the values for the growth inhibition in assay [1] and in assay [4] were -6% and 97% (active), respectively. The inhibition is 22% in assay [2] and -8% in assay [3]. Also, the result in assay [5], in assay [6], in assay [7] and in assay [8] was inactive.
